Data as given in PubChem BioAssay (NCATS).
Inconclusive results are not listed. The source made the active and inactive calls. The call rests on the fitted dose curve; in most records, active means well fitted inhibition curve with a large enough effect; inconclusive means small, poorly fitted or top-dose-only effect; inactive means flat fitted curve, though single readings scatter.

Assays:
Assay in all cases: qHTS profiling for inhibitors of Plasmodium falciparum proliferation (AID 504749); further: nearly all actives have a fitted effect of over 60% in size
Conditions in all cases: P. falciparum in erythrocytes, SYBR Green DNA, 72 h; series mostly up to 28.7 µM
[1] = tested on: DIV14
Summary of the method: (§1)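 Each compound contacts P. falciparum-infected red blood cells for 72 h at 37 C; lysis buffer (Tris, EDTA, saponin, Triton X, SYBR Green I) is added and fluorescence measured next morning; values normalized to controls.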

[2] = tested on: DIV17
Summary of the method: as §1

[3] = tested on: DIV30
Summary of the method: as §1

[4] = tested on: Dd2
Summary of the method: as §1

[5] = tested on: ECU
Summary of the method: as §1

[6] = tested on: FAB9
Summary of the method: as §1

[7] = tested on: GB4
Summary of the method: as §1

[8] = tested on: HB3
Summary of the method: as §1

[9] = tested on: ICS
Summary of the method: as §1

[10] = tested on: JCK
Summary of the method: as §1

[11] = tested on: N140
Summary of the method: as §1

[12] = tested on: P93_24
Summary of the method: as §1

[13] = tested on: PAD
Summary of the method: as §1

[14] = tested on: PC15
Summary of the method: as §1

[15] = tested on: PC26
Summary of the method: as §1

[16] = tested on: SC27B
Summary of the method: as §1

[17] = tested on: TAB109
Summary of the method: as §1

[18] = tested on: TAB113
Summary of the method: as §1

[19] = tested on: P94_40
Summary of the method: as §1

[20] = tested on: PC49
Summary of the method: as §1

Measured: Potency

CC(C)NC(C)C
not listed: [19] | [20]
inactive: all other assays above

NC(=O)c1cc([N+](=O)[O-])cc([N+](=O)[O-])c1
inactive: [3] | [4] | [5] | [6] | [8] | [19] | [13] | [20] | [16] | [17] | [18]

CN1CCC(O)(c2ccc(F)cc2)C(C(=O)c2ccc(F)cc2)C1 (stereo not drawn)
not listed: [12]
inactive: all other assays above
